Records with an inconclusive call do not appear. The source made the active and inactive calls. Calls come from the whole dose curve; as a rule, active = well fitted cell-killing curve with a large enough effect; inconclusive = small, poorly fitted or top-dose-only effect, or effect the other way; inactive = no such curve, though single readings can be large or run the other way.
Potency is the fitted concentration of half-maximal effect.

The experiment can be described thus: Quantitative High-Throughput drug screen in 47 multiple myeloma cell lines against the NCATS MIPE library collection: XG6_PLB cell viability assay (AID 1919865). Note: nearly all actives have a fitted effect of over 40% in size. To be noted: XG6 myeloma viability, CellTiter-Glo ATP luminescence, 48 h; series mostly up to 45.8 µM; viability (% of control): at the top concentration. The text has this:
PI: Beverly A. Mock Ph.D.
Laboratory of Cancer Biology and Genetics,
Center for Cancer Research, National Cancer Institute,
National Institute of Health, Bethesda, Maryland
Drug resistance and disease progression are common in multiple myeloma (MM) patients, underscoring the need for new therapeutic combinations. […] We hypothesized that effective combinations would reduce MYC expression and enhance p16 activity. […] These preclinical data identify potentially useful drug combinations for evaluation in drug-resistant MM and reveal potential mechanisms of combined drug sensitivity.
Described herein is the primary MIPE qHTS used to cherrypick compounds. Validated compounds were then further tested for potential synergistic activiy.
[1] Peat TJ, Gaikwad SM, Dubois W, Gyabaah-Kessie N, Zhang S, Gorjifard S, Phyo Z, Andres M, Hughitt VK, Simpson RM, Miller MA, Girvin AT, Taylor A, Williams D, D'Antonio N, Zhang Y, Rajagopalan A, Flietner E, Wilson K, Zhang X, Shinn P, Klumpp-Thomas C, McKnight C, Itkin Z, Chen L, Kazandijian D, Zhang J, Michalowski AM, Simmons JK, Keats J, Thomas CJ, Mock BA. Drug combinations identified by high-throughput screening promote cell cycle transition and upregulate Smad pathways in myeloma. Cancer Lett. 2023 Aug 1;568:216284. doi: 10.1016/j.canlet.2023.216284. Epub 2023 Jun 24. PMID: 37356470; PMCID: PMC10408729.
SEQUENCE No. (e.g., 1, 2, 3, etc.); […] (e.g., Cells, Incubation, Reagent, etc.); VALUE and DESCRIPTION.
1; Cells; 5 uL; white, solid bottom 1536-well Greiner assay plate.
2; Compounds; 23 nL; Kalypsis pin tool (Wako USA) equipped with a 1536-well pin head to transfer to the assay plates.
3; Incubation; 48 hours; 37C incubation.
4; Reagent;5uL; CellTiter Glo (Promega).
5; Detector; 425V; Luminescence; Viewlux PerkinElmer.
NOTES (numbers refer to Sequence numbers above)
1. The cell-based screening methods employed in this study were like those previously published. Briefly, the corresponding myeloma cell lines were screened in 1,536-well plates with 500 cells, 5-uL per well for inhibition of cell viability (assessed by measuring ATP levels with CellTiterGlo).
2. NCATS MIPE 4.0 library of approved and investigational drugs were added using the Kalypsis pin tool. Wells treated with DMSO only for 100% viability and media only for 0% viability were used as controls.
3. The assay plates were covered and incubated for 48 hours in a 37C, 5% CO2 incubator with controlled humidity.
4. After 48 hours, CellTilter-GloTM luminescent substrate mix (Promega) reagent was added to the assay plate and plates we incubated for 5 min at room temperature.
5. Signal was measured as median relative luminescence units on a ViewLux (PerkinElmer) multiplate reader.
[1] Heske CM, Davis MI, Baumgart JT, Wilson K, Gormally MV, Chen L, Zhang X, Ceribelli M, Duveau DY, Guha R, Ferrer M, Arnaldez FI, Ji J, Tran HL, Zhang Y, Mendoza A, Helman LJ, Thomas CJ. Matrix Screen Identifies Synergistic Combination of PARP Inhibitors and Nicotinamide Phosphoribosyltransferase (NAMPT) Inhibitors in Ewing Sarcoma. Clin Cancer Res. 2017 Dec 1;23(23):7301-7311. doi: 10.1158/1078-0432.CCR-17-1121. Epub 2017 Sep 12. PMID: 28899971; PMCID: PMC6636827.
`Cn1cc(C2=C(c3c4n(c5ccccc35)CCC(CN)C4)C(=O)NC2=O)c2ccccc21` (stereo not given): the Potency was 7430 nM (active).
For `COc1ccc(Nc2nccc(NCCO)n2)cc1`, the “viability (% of control)” value is 93.8% (inactive).
Regarding `CC(=O)NC(CS)C(=O)O` (stereo not given), the “viability (% of control)” value is 75.9% (inactive).
Take `C[C@@H]1[C@H](C)CC[C@]2(C(=O)O)CC[C@]3(C)C(=CC[C@@H]4[C@@]5(C)C[C@@H](O)[C@H](O)[C@@](C)(CO)[C@H]5CC[C@]43C)[C@@H]12`: the “viability (% of control)” value is 82.6% (inactive).
For `CCC(C(=O)O)C1CCC(C)C(C(C)C(O)C(C)C(=O)C(CC)C2OC3(C=CC(O)[C@@]4(CC[C@](C)(C5CC[C@@](O)(CC)C(C)O5)O4)O3)C(C)CC2C)O1` (stereo not given in full), the Potency was 3320 nM (active).
Turning to `CN[C@H](CC(C)C)C(=O)N[C@H]1C(=O)N[C@@H](CC(N)=O)C(=O)N[C@@H]2C(=O)N[C@H]3C(=O)N[C@H](C(=O)N[C@H](C(=O)O)c4cc(O)cc(O)c4-c4cc3ccc4O)[C@H](O)c3ccc(c(Cl)c3)Oc3cc2cc(c3O[C@@H]2O[C@H](CO)[C@@H](O)[C@H](O)[C@@H]2O[C@H]2C[C@](C)(N)[C@H](O)[C@H](C)O2)Oc2ccc(cc2Cl)[C@H]1O`, the Potency was 18700 nM (active).
On to `CCCCOc1ccc(C(=O)Nc2ccc(F)cc2F)cc1`, for which the “viability (% of control)” value is 94.1% (inactive).
Still for that read-out and setting: as for `C[C@@H](NCc1cc2ccccc2[nH]1)c1cccc2ccccc12`, the figure is 79.1% (inactive).
For `CO[C@@H]1[C@@H](O)[C@H](O)[C@@H](n2c3c(Cl)cccc3c3c4c(c5c6cccc(Cl)c6[nH]c5c32)C(=O)NC4=O)O[C@@H]1CO`, the Potency is 74.3 nM (active).
Same read-out and setting: as for `O=c1c(O)c(-c2ccc(O)c(O)c2)oc2cc(O)ccc12`, the figure is 18700 nM (active).
In the case of `Cc1ccc(O)c(C(CCN(C(C)C)C(C)C)c2ccccc2)c1` (stereo not given), the “viability (% of control)” value is 102% (inactive).
In the case of `NC(=O)Nc1sc(-c2ccc(F)cc2)cc1C(N)=O`, the Potency was 10.5 nM (active).
Same read-out and setting: as for `N#Cc1ccc(COC[C@H]2O[C@@H](n3c(NCc4ccc(Cl)c(Cl)c4)nc4c(N)ncnc43)[C@@H](O)[C@@H]2O)cc1`, the figure is 16600 nM (active).
On the same count and under the same terms, as for `CC(C=CC(=O)NO)=C[C@@H](C)C(=O)c1ccc(N(C)C)cc1`, the figure is 469 nM (active).
With `C[C@H](CCC(=O)O)[C@H]1CC[C@H]2[C@@H]3[C@H](O)C[C@@H]4C[C@H](O)CC[C@]4(C)[C@@H]3CC[C@]12C`, the “viability (% of control)” value is 103% (inactive).
For the compound `CCN(CC)Cc1ccc2cc(COC(=O)Nc3ccc(C(=O)NO)cc3)ccc2c1`, the Potency is 1660 nM (active).
On the same count and under the same terms, as for `CC(C)C[C@H](NC(=O)CNC(=O)c1cc(Cl)ccc1Cl)B1OC(=O)CC(CC(=O)O)(C(=O)O)O1` (stereo not given in full), the figure is 26.4 nM (active).
For the compound `O=C(O)C(=O)Nc1cccc(C2=NN=N[N]2)c1`, the “viability (% of control)” value is 109% (inactive).
The same measure, in the same setting: as for `CC(=O)OCC(=O)[C@@]1(O)CC[C@H]2[C@@H]3CCC4=CC(=O)CC[C@]4(C)[C@@H]3C(=O)C[C@@]21C`, the figure is 105% (inactive).
`CC(C)(C)c1nc2c3cc[nH]c(=O)c3c3cc(F)ccc3c2[nH]1`: the Potency is 1320 nM (active).
On the same count and under the same terms, as for `CN(C)c1ccc(C(=O)NCCCCCCC(=O)NO)cc1`, the figure is 1870 nM (active).
Still for that read-out and setting: as for `O=C(CCCCCCC(=O)Nc1cccnc1)NO`, the figure is 11800 nM (active).
For `CCN(C(=O)c1c(O)c2c(Cl)cccc2n(C)c1=O)c1ccccc1`, the “viability (% of control)” value is 106% (inactive).
Regarding `C=CCNC1=C2C[C@@H](C)C[C@H](OC)[C@@H](O)[C@@H](C)C=C(C)[C@H](OC(N)=O)[C@@H](OC)C=CC=C(C)C(=O)NC(=CC1=O)C2=O`, the Potency is 2640 nM (active).
For `O=C(Nc1nnc(-c2ccco2)o1)c1cc(-c2ccccc2)nc2ccccc12`, the Potency is 4180 nM (active).
On the same count and under the same terms, as for `CNC(=O)c1cccc(-c2ccc3c(N4CCOC[C@H]4C)nc(N4CCOC[C@H]4C)nc3n2)c1`, the figure is 83.3 nM (active).
Turning to `CC(=O)OC[C@@H]1O[C@@H](n2ccc(=O)[nH]c2=O)[C@H](OC(C)=O)[C@H]1OC(C)=O`, the “viability (% of control)” value is 97.8% (inactive).
As to `COc1cc2c(Nc3ccc(Cl)c(Cl)c3F)ncnc2cc1OCC1C[C@@H]2CN(C)C[C@H]2C1`, the Potency is 1050 nM (active).
On to `O=C1c2c(O)cccc2[C@@H]([C@@H]2O[C@H](CO)[C@@H](O)[C@H](O)[C@H]2O)c2cc(CO)cc(O)c21`, for which the “viability (% of control)” value is 120% (inactive).
On the same count and under the same terms, as for `O=C(c1ccc(F)cc1)N1CCC[C@H](c2nc(-c3ccc(F)cc3)no2)C1`, the figure is 134% (inactive).
As for `CN(C)CC(=O)N1CCC(c2ccc(NC(=O)c3ncc(C#N)[nH]3)c(C3=CCCCC3)c2)CC1`, the Potency was 18700 nM (active).
For the compound `CC(=O)O[C@H]1C[C@@H]2CC[C@H]3[C@H]4C[C@H]([N+]5(C)CCCCC5)[C@@H](OC(C)=O)[C@@]4(C)CC[C@@H]3[C@@]2(C)C[C@H]1[N+]1(C)CCCCC1`, the “viability (% of control)” value is 109% (inactive).
On to `Cc1cc(Nc2ncc3c(n2)N(C)C(=O)N(c2cc(NC(=O)c4cccc(C(F)(F)F)c4)ccc2C)C3)n(C)n1`, for which the Potency was 935 nM (active).
The same measure, in the same setting: as for `Cc1cncc2cccc(S(=O)(=O)N3CCCN(C(=O)CN)C[C@@H]3C)c12`, the figure is 14800 nM (active); as for `Nc1ccc(C(=O)Nc2cccc(-c3nc(N4CCOCC4)c4oc5ncccc5c4n3)c2)cn1`, 2960 nM (active); as for `C=CC(=O)N1CCc2ccc(-n3c(=O)ccc4cnc5ccc(-c6cnn(C)c6)cc5c43)cc21`, 2960 nM (active).
`CCN(CC)CCCCNc1ncc2c(n1)N(C)C(=O)N(c1c(Cl)c(OC)cc(OC)c1Cl)C2`: the Potency was 23500 nM (active).
Still for that read-out and setting: as for `COc1ccc(C(C)=O)c(O)c1`, the figure is 18700 nM (active); as for `COc1cc(OC)cc(-c2ccc3ncc4ccc(=O)n(-c5ccc(N6CCNCC6)c(C(F)(F)F)c5)c4c3c2)c1`, 833 nM (active); as for `C=Cc1c(C)c2cc3nc(cc4[nH]c(cc5nc(cc1[nH]2)C(C)=C5CCC(=O)O)c(CCC(=O)OC)c4C)[C@@]1(C)C3=CC=C(C(=O)OC)[C@H]1C(=O)OC`, 33.2 nM (active).

For the origin of these results see PubChem BioAssay (NCATS).
